Experimental data: PubChem BioAssay AID686999 (Broad Institute, 2013)
Potency and affinity values are given separately. Inconclusive results are not listed.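 Rule for the calls: active = active in every separate test run, each with half-maximal potency at or under twice its top valid dose; inconclusive = the separate test runs give conflicting calls; inactive = inactive in every test run, including signal rising instead.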

Experiment: Cryptococcus growth inhibition by alamar blue – cell lysis, cherry-picks, replicate tests, mechanism study for C. neoformans antifungal project, dose response (AID 686999)
Settings: 72 h; series mostly up to 35 µM; activity change, negative = inhibition: at the top concentration

Activity change, negative = inhibition, inactive:
Fc1ccccc1NC(=S)NCCc1cccc(Cl)c1 8.81%
CC(C)CC1(C)N=C(c2ccccc2)C(=S)N1 (stereo unspecified) 24.5%
CO[C@H]1CN(C)C(=O)c2cc(NC(=O)C3CC3)ccc2OC[C@@H](C)N(Cc2cncnc2)C[C@H]1C 9.34%
COCCN1C(=S)N[C@@H](c2ccccc2)C(C(=O)OC)=C1C 1.85% [at 42 µM]
CCc1ccc(C(C)NC(=S)NCc2ccc(F)cc2)cc1 (stereo unspecified) -1.97%
CCOC(=O)NC(=S)Nc1ccc(C(C)(C)C)cc1Br -0.187%
CCCCNC(=S)N/N=C/c1ccc(C#N)cc1 13.6%
O=C(NC(=S)Nc1ccc(Br)cc1)C1CCC1 18.4%
COc1ccccc1NC(=S)NCc1ccc(Cl)cc1 17.9%
COc1ccc(NC(=S)NCc2ccc(Cl)cc2)c(OC)c1 5.43%
Cc1ccc(C(=O)NC(=S)Nc2ccc(N3CCOCC3)cc2)cc1 7.95%
Cc1cc(C)c2nc(N3CCN(C(=O)c4cccs4)CC3)sc2c1 -5.83%
S=C(Nc1ccc(Cl)cc1Cl)Nc1ccccc1Oc1ccccc1 9.91%
COc1ccccc1CNC(=S)NCc1ccc(Cl)cc1 15.5%
O=C(NC(=S)Nc1cccc(F)c1)c1cccc([N+](=O)[O-])c1 19.7%
O=C(NC(=S)Nc1ccccc1N1CCOCC1)c1cccc([N+](=O)[O-])c1 3.65%
COc1ccc(C(=O)NC(=S)Nc2ccccc2N2CCCCC2)cc1[N+](=O)[O-] 9.23%
Cc1cc(C(=O)NC(=S)Nc2ccccc2N2CCOCC2)ccc1[N+](=O)[O-] -3.3%
CCc1ccc(C(=O)NC(=S)NCc2cccnc2)cc1 6.98%
COC(=O)C1=C(C)N(Cc2ccccc2)C(=S)N[C@H]1c1cccc(F)c1 9.11%
O=C(NC(=S)Nc1ccccc1N1CCCC1)c1ccc([N+](=O)[O-])cc1 2.13%
